# This is one part of a sample in which hits are shown more often than they occur.
# AmpC inh no detg: AmpC beta-lactamase inhibition without detergent; P00811; Potency, µM (doses to about 57.1 µM), for the others: at the highest dose activity change, negative = inhibition, actives largely listed as inhibitors; hit rate 0.52% among 330,000; AmpC nitrocefin hydrolysis, absorbance 480 nm, 0.0001% Triton;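 further: potency means the concentration at half of the fitted maximal effect; plate controls were no compound for no effect and no enzyme for full effect; nearly all actives have a fitted effect of over 20% in size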
# Target sequence (P00811 whole entry, looked up): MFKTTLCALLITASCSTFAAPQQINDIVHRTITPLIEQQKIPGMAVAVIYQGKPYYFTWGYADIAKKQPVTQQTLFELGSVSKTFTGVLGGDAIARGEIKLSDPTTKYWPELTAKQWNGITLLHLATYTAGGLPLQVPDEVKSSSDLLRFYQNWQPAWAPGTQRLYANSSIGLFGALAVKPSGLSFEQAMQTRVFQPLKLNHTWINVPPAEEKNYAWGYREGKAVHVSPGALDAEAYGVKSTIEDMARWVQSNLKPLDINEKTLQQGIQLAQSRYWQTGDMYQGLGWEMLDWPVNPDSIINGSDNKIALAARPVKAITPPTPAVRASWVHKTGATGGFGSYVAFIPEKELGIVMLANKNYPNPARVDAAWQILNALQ
#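 AmpC (5.3 nM in the dispensed reagent) in 20 mM phosphate pH 7.0 with 0.01% (detergent screen) or 0.0001% Triton X-100 was preincubated with compounds for 15 min at room temperature. Nitrocefin was then added from an 800 uM solution, and hydrolysis was followed at 480 nm.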
# Shiga inhibitor: blocks Shiga toxin action in Vero cells; inhibition, % at 38.7 µM; hit rate 9.2% among 290,000; Vero cells, Shiga toxin protein synthesis inhibition reporter; AID 2315; in the data active means inhibition mostly above about 28%, no sharp cut-off; inactive means mostly below about 43%; further: 0% is about no effect
# AmpC inh detg: AmpC beta-lactamase inhibition with detergent present; hit rate 0.041% among 370,000; AmpC hydrolysis of nitrocefin, absorbance 480 nm, 0.01% Triton; P00811; Potency, µM (top dose mostly 114 µM), without a hit: at the highest dose activity change, negative = inhibition, actives largely listed as inhibitors;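 further: potency means the concentration at half of the fitted maximal effect; 0% = no-compound wells and -100% = no-enzyme wells; nearly all actives have a fitted effect of over 25% in size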
#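 20 mM phosphate pH 7.0 + 0.01% (detergent screen) or 0.0001% Triton X-100; 5.3 nM AmpC reagent; cpd preinc 15 min RT; nitrocefin (800 uM stock) to start; A480 q20 s × 4 min; Activity was normalised to no-enzyme and no-compound control wells.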
# NS1 function inh: blocks influenza NS1 protein function. Potency, µM (highest dose often 46.1 µM), for inactives: top-dose activity, positive = more growth. hit rate 0.4% among 270,000; calls by dose curve; further: potency means the concentration at half of the fitted maximal effect; actives are rising curves; nearly all actives have a fitted effect of over 50% in size
#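 S. cerevisiae expressing influenza A NS1, grown in glucose, washed, then diluted 1:100 into pH 6.0 -URA galactose medium with 23 nl compound. Growth recovery read as OD600; NS1-free strain serves as control.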
# CHX counter: counter-screen for Shiga toxin inhibitors: cycloheximide protein synthesis inhibition | cell reporter, cycloheximide protein synthesis inhibition counterscreen | max response, % | hit rate 12% among 300,000 | AID 2314; in the data active means max response mostly above about 13%, no sharp cut-off; inactive means mostly below about 14%; further: read at 38.3 µM for the half of the compounds with a filed dose; 0% is about no effect
# An asterisk follows results filed as active; u = inconclusive; x = no result shown; + = active, no number; [ ] = dose if it differs, or a comment. Unless noted, the call rests on the fitted dose curve; in most records, active means well fitted curve in the direction sought with a large enough effect; inconclusive means small, poorly fitted or top-dose-only effect, or another doubt; inactive means no such curve, though single readings can be large; an effect the other way counts as inactive or inconclusive.
SMILES,AmpC inh no detg,Shiga inhibitor,AmpC inh detg,NS1 function inh,CHX counter
Cc1cccc(N2CCN(S(=O)(=O)c3csc(C(N)=O)c3)CC2)c1C,x,x,4%,x,x
O=C(OCc1nnc(-c2ccc(Cl)cc2)o1)c1ccc(O)cc1,-28%,28*,-7%,x,19*
CC(=O)c1ccc(N2CCN(C(=O)CCCCn3c(=O)[nH]c4ccsc4c3=O)CC2)cc1,x,x,1%,x,x
O=C(c1ccc2ccccc2n1)N(CCO)Cc1ccccc1,9%,-10,-12%,6%,-3
COc1ccc(C(=O)Nc2ccc(Cl)cn2)cc1S(=O)(=O)N1CCCC1,-8%,x,-10%,x,x
O=C(CCN1C(=O)c2ccccc2C1=O)Nc1ccc2c(c1)OCCO2,-14%,+,-2%,14%,18*
O=C(COc1ccc2ccccc2c1)Nc1ccncc1,0%,27*,6%,-10%,27*
COc1cc(C)c(CNc2ccc(OC)c(OC)c2)cc1C,5%,76*,u,-3%,14*
CCCCNC(=O)CCC(=O)Nc1ccc2nc(N3CCC(C)CC3)cc(C)c2c1,133%,55*,-4%,x,30*
CCOc1ccccc1/C=C(\NC(=O)c1ccccc1)C(=O)NCCC(=O)O,-17%,43*,u,8%,32
O=C(CN1C(=O)COc2ccc(S(=O)(=O)N3CCCCCC3)cc21)Nc1cccc(Cl)c1,x,x,-9%,x,x
CC(=O)Nc1ccc(-c2nnc3n(Cc4ccc(C)cc4)c(=O)c4ccccc4n23)cc1,x,x,12%,x,x
CCNc1sc(C(=O)c2cccs2)c(N)c1-c1nc2ccccc2s1,-36%,17,-17%,-9%,2
COc1ccc2cc3cc(C(=O)N4CCN(C5CCCCC5)CC4)oc3nc2c1,-22%,7,1%,-2%,6
O=C(CCN1C(=O)/C(=C/c2cccs2)SC1=S)Nc1ccc(C(=O)O)c(O)c1,1.3µM*,20,-4%,22%,3
Cc1csc(NC(=O)c2cc(C)nc3ccccc23)n1,-9%[11.4 µM],-7,u,x,-2
COc1cccc(OCCN2CCN(c3ncnc4c3cnn4-c3ccccc3)CC2)c1,117%,31,4%,-13%,18*
CC(=O)N1c2ccccc2CC1C(=O)N1CCN(c2ccccc2)CC1 (stereo not drawn),x,x,1%,x,x
CCOc1ccccc1CNc1ncnc2ccc(-c3c(C)noc3C)cc12,-13%,52,u,x,30*
COc1ccc(NC(=O)c2cc3c(-c4ccc(OC)c(OC)c4)nn(C)c3s2)cc1OC,114%,100*,1%,-17%,51*
Cc1ccc(/C=N/NC(=O)c2ccc(-n3cccc3)cc2)o1,-26%,-2,-14%,8%,9
CC1CCCN(C(=O)c2ccc3c(c2)OCO3)C1 (stereo not drawn),-5%,22,0%,7%,4
CCc1ccccc1NC(=O)c1cc(S(=O)(=O)N2CCCC2)cn1C,x,x,14%,x,x
COc1cccc(-c2nn(C)c3sc(C(=O)NCc4ccc(C)o4)cc23)c1,36%,28,8%,-4%,23*
COc1ccc(NC(=O)c2ccccn2)cc1OC,-21%,90*,-10%,1%,61*
SMILES,AmpC inh no detg,Shiga inhibitor,AmpC inh detg,NS1 function inh,CHX counter
O=c1c(N=Nc2ccc(O)cc2)c(-c2ccccc2)[nH]n1-c1ccc([N+](=O)[O-])cc1,-2%,-12,-3%,7%,-3
COc1ccc(C)cc1S(=O)(=O)N1CCCC(C(=O)N2CCOCC2)C1 (stereo not drawn),15%,-6,3%,7%,-2
CN1C(=O)c2ccc(C(=O)Nc3ccc4c(c3)OCO4)cc2C1=O,-8%,38,-2%,11%,24*
COC(=O)C1CCN(C(=O)COC(=O)c2cccc(NS(=O)(=O)c3ccccc3)c2)CC1,-4%,x,0%,x,x
C/C(=N\Nc1nc2ccccc2[nH]1)c1cc2ccccc2o1,-22%,39*,-3%,-3%,25*
COc1cccc2oc(SC)cc(=O)c12,x,+,x,x,30
O=C(COC(=O)/C=C/c1ccc2c(c1)OCO2)Nc1ccccc1,-26%,93*,4%,x,40*
CC(=O)N(C(C)=O)S(=O)(=O)c1ccc(N=NN2CCOCC2)cc1,-13%,9,-4%,6%,-1
Cc1ccc2nc3c(cc(C#N)c(=O)n3-c3nnc(SCc4ccccc4)s3)c(=O)n2c1,x,x,17%,x,x
NC(=O)CSc1ncc2c(n1)-c1ccccc1N(Cc1ccc(F)cc1)S2(=O)=O,x,x,2%,x,x
Cc1ccc(-n2ncc3c(NNC(=O)Cc4ccccc4)ncnc32)cc1,-18%,21,-12%,0%,14*
C/C(=N\Nc1nc2ccccc2[nH]1)c1ccc2c(c1)OCO2,-31%,65*,7%,x,35*
S=c1[nH]cnc2sc(Nc3ccccc3)nc12,-39%,-5,u,5%,-1
N#Cc1nc(-c2ccco2)oc1NCCc1ccccc1,-23%,27*,-13%,-114%,28*
Cc1ccc(C)c(NC(=O)c2c(Cl)nc3ccccn23)c1,-13%,-4,2%,-2%,-1
O=C(O)c1cccc(-c2ccc(/C=N/NC(=O)c3cccnc3)o2)c1,-15%,171*,-8%,16%,83*
c1ccc(CSCc2nc3ccccc3[nH]2)cc1,-19%,74*,-13%,-19%,62*
COc1cc(CNC23CC4CC(CC(C4)C2)C3)ccc1OCc1ccccc1,12%,11,-1%,x,-2
Cc1ccc(NC(=O)Nc2ncnc3nc[nH]c23)cc1,-7%,41*,1%,7%,22*
CCCc1cc(C(=O)Nc2cccc([N+](=O)[O-])c2)cs1,-54%,104*,-10%,-88%,65*
O=C(N/N=C/c1ccoc1)c1ccccc1Br,-26%,2,-6%,-3%,7
C#CCNC(=O)C1=C[C@@H](C2CCCCC2)C[C@@H](OCCCCO)O1,80%,26,-3%,0%,15*
O=C(O)/C=C\C(=O)Nc1ccccc1C#Cc1ccc(Br)cc1,-19%,89*,-5%,-34%,56*
O=C(COC(=O)C1=COCCO1)Nc1ccc(F)cc1,-12%,x,-11%,x,x
CCOC(=O)CN1C(=O)S/C(=C/c2ccc3c(c2)n(C)c(=O)n3C)C1=O,-25%,44*,3%,-6%,40*
SMILES,AmpC inh no detg,Shiga inhibitor,AmpC inh detg,NS1 function inh,CHX counter
CCc1ccc(/C=C2\SC(N3CCCC3)=NC2=O)cc1,122%,32,4%,-5%,14
O=C(/C=C/c1c(F)cccc1Cl)Nc1ccncc1,-43%,96*,-2%,-28%,61*
COc1ccc(C)cc1NC(=O)CSc1ncc2c(n1)-c1ccc(Cl)cc1N(Cc1ccccc1)S2(=O)=O,x,x,2%,x,x
COc1ccc(C(=O)NC(=S)NCCO)cc1Br,-13%,23,2%,-6%,16*
COc1ccccc1C(=O)NC1CCSc2ccccc21 (stereo not drawn),-16%,-19,3%,-10%,-1
COc1cccc(C(=O)NCCOc2cc(C)cc(C)c2)c1,-15%,8,u,-18%,4

# Screening data (PubChem BioAssay)
